Screening results (PubChem)
D2 ag-1 = Beta-Arrestin HTS for Positive Allosteric Modulators of the Human D2 Dopamine Receptor: Agonists | D(2) dopamine receptor (Homo sapiens), P14416 | DiscoveRx PathHunter D2 beta-arrestin, luminescence, 90 min; 100% = 57 uM dopamine signal | activation, % (no concentration beside the values) | actives 0.084% (n = 360,000) | AID 624465, 2012; in the data active = activation above about 40%
Target sequence (P14416 whole entry, looked up): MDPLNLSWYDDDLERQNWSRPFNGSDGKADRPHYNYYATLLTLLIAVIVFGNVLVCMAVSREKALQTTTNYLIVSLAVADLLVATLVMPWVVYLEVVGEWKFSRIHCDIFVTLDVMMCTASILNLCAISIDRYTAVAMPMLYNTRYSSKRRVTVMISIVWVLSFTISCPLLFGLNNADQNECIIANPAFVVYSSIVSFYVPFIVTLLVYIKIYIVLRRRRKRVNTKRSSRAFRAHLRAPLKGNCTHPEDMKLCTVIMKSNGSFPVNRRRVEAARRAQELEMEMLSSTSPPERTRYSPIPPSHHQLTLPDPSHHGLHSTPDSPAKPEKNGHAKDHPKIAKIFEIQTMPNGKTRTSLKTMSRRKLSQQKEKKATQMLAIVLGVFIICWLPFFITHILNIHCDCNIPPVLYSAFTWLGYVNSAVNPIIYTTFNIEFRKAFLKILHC
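DiscoveRx PathHunter D2 beta-arrestin cells (2,100/well) attached overnight, then compound-stimulated 90 min at 37 C in HBSS/10 mM HEPES/0.1% Tween-20 buffer; beta-galactosidase complementation read by luminescence after 1 h at ambient temperature. Dopamine 57 uM final (EC100) as control.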
D2 PAM-1 = Beta-Arrestin HTS for Positive Allosteric Modulators of the Human D2 Dopamine Receptor: Potentiators. D(2) dopamine receptor (Homo sapiens), P14416. DiscoveRx D2 beta-arrestin cells, luminescence, 90 min; 100% = 57 uM dopamine signal. potentiation, % (no concentration beside the values). actives 0.23% (n = 360,000). AID 624464, 2012; in the data active = potentiation above about 50%
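PathHunter beta-arrestin assay in DiscoveRx D2 cells. Compounds were added with an EC20 of dopamine (50 nM final) for 90 min at 37 deg C. Luminescence was read 1 h after detection reagent, with 57 uM dopamine as the EC100 control.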
D2 PAM-2 = HTS Assay for Positive Allosteric Modulators of the Human D2 Dopamine Receptor: Primary Screen for Potentiators; D(2) dopamine receptor (Homo sapiens), P14416; AID 485347, 2010; actives 0.34% (n = 340,000); HEK293 T-REx D2, calcium flux, EC20 dopamine potentiation; potentiation, % at 10 µM;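 active = potentiation over 3 SD above the plate norm, cut at about 30% in these data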; note: 0% is about no effect
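Tetracycline-induced Hek293 Trex D2 cells, force-coupled to calcium, loaded with no-wash calcium dye. Compound added with 180 s kinetic read for agonism, then EC20 dopamine and a further 180 s read for potentiation.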
D2 ag-2 = HTS Assay for Allosteric Agonists of the Human D2 Dopamine Receptor: Primary Screen for Agonists. D(2) dopamine receptor (Homo sapiens), P14416. HEK293 T-REx D2 cells, calcium flux agonist mode. activation, % at 2 µM. actives 0.53% (n = 340,000);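 active = activation over 3 SD above normal in the single-dose calcium agonist read, cut at about 30% in these data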; note: 0% is about no effect
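In this primary screen, compounds producing a positive calcium signal within 180 s of addition to tetracycline-induced, force-coupled HEK293 Trex D2 cells are flagged; cells are dye-loaded with a no-wash calcium kit beforehand.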
D2 antag = HTS Assay for Allosteric Antagonists of the Human D2 Dopamine Receptor: Primary Screen for Antagonists; inhibition, % at 10 µM; D(2) dopamine receptor (Homo sapiens), P14416; AID 485344, 2010; HEK293 TREx D2 cells, calcium flux, dopamine EC80; actives 2% (n = 340,000); in the data active = inhibition above about 30%; inactive = below that, where a call was filed; note: 0% is about no effect
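Calcium mobilization kinetics were recorded at 1 s intervals in tetracycline-induced HEK293 T-REx D2 cells, first for 180 s after compound addition and then 180 s after EC80 dopamine.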
An asterisk follows results filed as active; nt = no result shown. Most compounds without a hit are left out; they make up all but 2.4% or so of the library.

SMILES | D2 ag-1 | D2 PAM-1 | D2 PAM-2 | D2 ag-2 | D2 antag
Cc1ccc(OCCNCC(O)COc2ccccc2)cc1 (stereo unspecified) | 0 | -14 | -24 | 0 | 45*
O=C(NN1CCOCC1)c1cccc(Cl)c1 | -4 | -26 | nt | nt | nt
CCc1cc(C(=O)OC)c(NC(=O)CC2SC(=NC)N(C)C2=O)s1 (stereo unspecified) | 2 | 4 | -6 | 0 | 63*
Cc1ccc(NC(=O)CSc2nc(=O)n(CCCN3CCOCC3)c3c2CCCC3)cc1F | -2 | -32 | 3 | -3 | 31*
Cc1cc(C)c(NC(=O)C2CCCN(S(=O)(=O)c3c(C)noc3/C=C/N(C)C)C2)c(C)c1 (stereo unspecified) | -2 | -3 | -1 | 0 | 33*
COc1ccc(CNC(=O)c2ccc3c(c2)N(Cc2cccc(Cl)c2)C(=O)c2ccccc2S3)c(OC)c1 | nt | nt | -1 | 0 | nt
COc1ccc(-c2noc(CSCC(=O)Nc3ccc(C)cc3Br)n2)cc1OC | nt | nt | -2 | 0 | nt
COCCSc1nnc(NC(=O)c2ccc([N+](=O)[O-])cc2)s1 | -2 | 0 | 11 | nt | nt
CCOc1ccccc1NC(=O)CN(C)S(=O)(=O)c1ccc(C(=O)N2CCOCC2)s1 | nt | nt | 0 | -1 | nt
O=[N+]([O-])c1cc(-c2n[nH]c(-c3ccccc3)n2)cc([N+](=O)[O-])c1 | 6 | 53* | 13 | 0 | -9
COc1ccccc1N1CCN(CC(O)COCCOc2ccc(Br)cc2)CC1 (stereo unspecified) | -2 | -33 | -25 | 9 | 78*
COc1cc(OC)cc(C(=O)NCC2CCCN(Cc3ccc(SC)cc3)C2)c1 (stereo unspecified) | -10 | -29 | -21 | -1 | 51*
O=C1CC(C(=O)Nc2ccccc2)N=C(N2CCCCC2)N1 (stereo unspecified) | -4 | -16 | 0 | -1 | -29
COc1cc(CNC(=O)c2sc3ncccc3c2-n2cccc2)cc(OC)c1OC | nt | nt | -6 | 0 | nt
OC1(c2ccc(Br)cc2)CCN(Cc2cccc(Br)c2)CC1 | 1 | -82 | -42 | 0 | 103*
OC(C#CCN1CCCCCC1)(c1ccccc1)c1cccnc1 (stereo unspecified) | 0 | -28 | -19 | 0 | 58*
CC1CCCN(CCCOc2ccc(Cl)cc2Br)C1 (stereo unspecified) | -3 | -40 | -23 | 0 | -4
CCC(C)Oc1ccc(/C=C/c2[nH]c(=O)[nH]c(=O)c2[N+](=O)[O-])cc1OC (stereo unspecified) | -5 | -4 | 34* | -1 | -6
COC(=O)C(Cc1ccccc1)NC(=O)CCNC(=O)c1ccc(Br)cc1 (stereo unspecified) | -1 | -5 | 40* | nt | nt
CN(C)CCN(Cc1ccco1)C(=O)c1cc2c(s1)-c1ccccc1OC2 | nt | nt | -15 | 1 | nt
NC(N)=NCc1cccc(I)c1 | 5 | -17 | -5 | 1 | 34*
O=C(NC1CCN(Cc2ccccc2)CC1)c1cccc(S(=O)(=O)Nc2ccc(Br)cc2)c1 | 3 | -32 | -17 | 1 | 34*
Cc1cc(NC(=O)CS(=O)(=O)c2ccc(Cl)cc2)no1 | -2 | -7 | 44* | 0 | 2
CCCCCCCCCCCCCCCCn1cc[n+](CC(C)=O)c1 | 2 | -7 | -7 | 1 | -6
CCn1c(=O)cc(SCC(=O)N2CCN(C(=O)c3ccco3)CC2)c2ccccc21 | 0 | -10 | 21 | 0 | -1
CCC(=O)N1CCc2cc(CNC(=O)Cc3ccc(F)cc3)ccc21 | nt | nt | 7 | 0 | nt
COc1ccc(C(=O)NC2CC3CCCC(C2)N3Cc2ccccc2)cc1 (stereo unspecified) | 2 | -11 | -22 | 0 | 82*
Cc1cc(=O)oc2cc(OCC(=O)NC3CCCC3)ccc12 | 1 | -2 | 31* | 0 | -24
